# The source made the active and inactive calls.
# What was measured:
# [1] = small molecules captured by biotinylated probe aFSTL3 – biochemical, small-molecule microarray, fluorescence 635/667, stem cell growth factor project, primary screen (AID 1064); details: higher = more signal;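 also: measures binding of the biotinylated anti-FSTL3 antibody to printed compounds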
# [2] = binders from COS7 lysate, DM2A8 probe, primary screen, torsin A project, cell lysate, small-molecule microarray, fluorescence 635/667 (AID 1065); details: higher = more signal, COS7 lysate expressing mutant human TOR1A
# [3] = small molecules captured by biotinylated probe aFGF2 – biochemical, small-molecule microarray, fluorescence 635/667, stem cell growth factor project, primary screen (AID 1067); details: higher = more signal;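 also: measures binding of biotinylated aFGF2 protein to printed compounds on slides; z-score merges feature fluorescence and signal-to-noise across triplicate slides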
# [4] = small molecules captured by biotinylated probe aFGF10 – biochemical, small-molecule microarray, fluorescence 635/667, stem cell growth factor project, primary screen (AID 1071); details: higher = more signal;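 also: score merges 667 nm spot intensity and signal to noise from triplicate slides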
# [5] = molecular target: Neurogenic locus notch homolog protein 2 (Homo sapiens) (UniProt Q04721); assay: small molecules binding Notch2 protein – biochemical, small-molecule microarray, 635 nm fluorescence, stem cell growth factors, primary screen (AID 1073); details: higher = more signal
# [6] = molecular target: Pro-neuregulin-1, membrane-bound isoform (Homo sapiens) (UniProt Q02297); assay: small molecules binding neuregulin-1 protein – biochemical, small-molecule microarray, fluorescence 635/667, psychiatric disease protein project, primary screen (AID 1075); details: NRG1 binding, 635 nm fluorescence, higher = more signal;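 also: score combines 667 nm spot fluorescence with signal to noise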
# [7] = system: Neuregulin-1 EGF-like domain; assay: small molecules binding NRG1 EGF domain – biochemical, small-molecule microarray, 635 nm fluorescence, primary screen (AID 1081); details: higher = more signal;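 also: binding of the protein to compounds printed on small-molecule microarray slides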
# [8] = FRG1 expression reporter modulators in myotubes – cell-based, C2C12 myotubes, firefly/Renilla luciferase, luminescence, FRG1 inhibition for FSHD, primary screen (AID 1084); details: FRG1 promoter luciferase, higher = more signal, called active from +8 up or from −8 down
# [9] = small molecules captured by biotinylated probe aFST – biochemical, small-molecule microarray, fluorescence 635/667, stem cell growth factor project, primary screen (AID 1086); details: higher = more signal;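 also: score merges 667 nm fluorescence with signal-to-noise of each printed compound spot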
# [10] = binders of probe aHhip on microarray, primary screen, stem cell growth factor project, biochemical, small-molecule microarray, fluorescence 635/667 (AID 1087); details: higher = more signal;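 also: score merges spot fluorescence at 667nm with spot signal to noise ratio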
# [11] = system: PRMT1 (protein arginine N-methyltransferase 1); assay: small molecules binding arginine methyltransferase PRMT1 – biochemical, small-molecule microarray, 635 nm fluorescence, primary screen (AID 1088); details: higher = more signal;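 also: binding of Prmt1 protein to compounds spotted on small-molecule microarray slides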
# [12] = growth effects on S. cerevisiae YJM789 – YJM789 clinical isolate, OD600, 24 h, basal, primary screen (AID 1089); details: higher = more signal, called active from +8 up or from −8 down;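 also: growth of clinical yeast isolate S. cerevisiae YJM 789 seeded 1000 cells per well; test concentration not given here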
# [13] = S. pombe growth modifiers, basal conditions – strain 972, OD600, 24 h, no modulator, primary screen (AID 1090);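 also: basal condition with compound alone and no growth modifier present; test concentration not given here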; details: S. pombe 972 growth, higher = more signal, called active from +8 up or from −8 down
# [14] = budding yeast growth modifiers under rapamycin – strain BY4716, OD600, 96 h, primary screen (AID 1091); also: test concentration not given here; details: S. cerevisiae BY4716 + rapamycin, higher = more signal, called active from +8 up or from −8 down
# [15] = molecular target: Torsin-1A-interacting protein 2 (Homo sapiens) (UniProt Q8NFQ8); assay: small molecules binding lysate-expressed LULL1 – cell lysate, human LULL1 lysate, 635/667 nm fluorescence, primary screen (AID 1092); details: small-molecule microarray, hLULL1 lysate binding, 635 nm fluorescence; higher = more signal;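 also: probe is lysate of COS7 cells overexpressing human LULL1; score merges per-feature 667 nm fluorescence with signal-to-noise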
# [16] = optical density change of DRC41 E. coli – strain DRC41, OD650, 24 h, E. coli filamentation project, primary screen (AID 1093);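 also: MC1000 strain lacking acrAB efflux and sulA so SOS filamentation is blocked; test concentration not given here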; details: E. coli DRC41 growth, higher = more signal, called active from +8 up or from −8 down
# [17] = probe aLefty2 binding to arrayed compounds – biochemical, biotinylated probe, 635/667 nm fluorescence, primary screen (AID 1094); details: small-molecule microarray, higher = more signal;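 also: score merges spot fluorescence near 667 nm with spot signal-to-noise ratio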
# [18] = system: Noggin (protein binding on small-molecule microarray); assay: small molecules binding Noggin protein – biochemical, 635/667 nm fluorescence, primary screen (AID 1095); details: 635 nm fluorescence, higher = more signal;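 also: score merges 667 nm feature fluorescence with signal to noise over triplicate slides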
# [19] = molecular target: Neurogenic locus notch homolog protein 3 (Homo sapiens) (UniProt Q9UM47); assay: small molecules binding NOTCH3 protein – biochemical, 635/667 nm fluorescence, primary screen (AID 1096); details: small-molecule microarray, 635 nm fluorescence, higher = more signal
# [20] = probe aEGFR binding to arrayed compounds – biochemical, biotinylated probe, 635/667 nm fluorescence, primary screen (AID 1097); details: small-molecule microarray, higher = more signal;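 also: probe is a biotinylated anti-EGFR antibody binding compounds printed on slides; score combines fluorescence near 667 nm and signal to noise of each spot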
# Chain of Neurogenic locus notch homolog protein 2 (Homo sapiens) (Q04721 whole entry, looked up, canonical isoform): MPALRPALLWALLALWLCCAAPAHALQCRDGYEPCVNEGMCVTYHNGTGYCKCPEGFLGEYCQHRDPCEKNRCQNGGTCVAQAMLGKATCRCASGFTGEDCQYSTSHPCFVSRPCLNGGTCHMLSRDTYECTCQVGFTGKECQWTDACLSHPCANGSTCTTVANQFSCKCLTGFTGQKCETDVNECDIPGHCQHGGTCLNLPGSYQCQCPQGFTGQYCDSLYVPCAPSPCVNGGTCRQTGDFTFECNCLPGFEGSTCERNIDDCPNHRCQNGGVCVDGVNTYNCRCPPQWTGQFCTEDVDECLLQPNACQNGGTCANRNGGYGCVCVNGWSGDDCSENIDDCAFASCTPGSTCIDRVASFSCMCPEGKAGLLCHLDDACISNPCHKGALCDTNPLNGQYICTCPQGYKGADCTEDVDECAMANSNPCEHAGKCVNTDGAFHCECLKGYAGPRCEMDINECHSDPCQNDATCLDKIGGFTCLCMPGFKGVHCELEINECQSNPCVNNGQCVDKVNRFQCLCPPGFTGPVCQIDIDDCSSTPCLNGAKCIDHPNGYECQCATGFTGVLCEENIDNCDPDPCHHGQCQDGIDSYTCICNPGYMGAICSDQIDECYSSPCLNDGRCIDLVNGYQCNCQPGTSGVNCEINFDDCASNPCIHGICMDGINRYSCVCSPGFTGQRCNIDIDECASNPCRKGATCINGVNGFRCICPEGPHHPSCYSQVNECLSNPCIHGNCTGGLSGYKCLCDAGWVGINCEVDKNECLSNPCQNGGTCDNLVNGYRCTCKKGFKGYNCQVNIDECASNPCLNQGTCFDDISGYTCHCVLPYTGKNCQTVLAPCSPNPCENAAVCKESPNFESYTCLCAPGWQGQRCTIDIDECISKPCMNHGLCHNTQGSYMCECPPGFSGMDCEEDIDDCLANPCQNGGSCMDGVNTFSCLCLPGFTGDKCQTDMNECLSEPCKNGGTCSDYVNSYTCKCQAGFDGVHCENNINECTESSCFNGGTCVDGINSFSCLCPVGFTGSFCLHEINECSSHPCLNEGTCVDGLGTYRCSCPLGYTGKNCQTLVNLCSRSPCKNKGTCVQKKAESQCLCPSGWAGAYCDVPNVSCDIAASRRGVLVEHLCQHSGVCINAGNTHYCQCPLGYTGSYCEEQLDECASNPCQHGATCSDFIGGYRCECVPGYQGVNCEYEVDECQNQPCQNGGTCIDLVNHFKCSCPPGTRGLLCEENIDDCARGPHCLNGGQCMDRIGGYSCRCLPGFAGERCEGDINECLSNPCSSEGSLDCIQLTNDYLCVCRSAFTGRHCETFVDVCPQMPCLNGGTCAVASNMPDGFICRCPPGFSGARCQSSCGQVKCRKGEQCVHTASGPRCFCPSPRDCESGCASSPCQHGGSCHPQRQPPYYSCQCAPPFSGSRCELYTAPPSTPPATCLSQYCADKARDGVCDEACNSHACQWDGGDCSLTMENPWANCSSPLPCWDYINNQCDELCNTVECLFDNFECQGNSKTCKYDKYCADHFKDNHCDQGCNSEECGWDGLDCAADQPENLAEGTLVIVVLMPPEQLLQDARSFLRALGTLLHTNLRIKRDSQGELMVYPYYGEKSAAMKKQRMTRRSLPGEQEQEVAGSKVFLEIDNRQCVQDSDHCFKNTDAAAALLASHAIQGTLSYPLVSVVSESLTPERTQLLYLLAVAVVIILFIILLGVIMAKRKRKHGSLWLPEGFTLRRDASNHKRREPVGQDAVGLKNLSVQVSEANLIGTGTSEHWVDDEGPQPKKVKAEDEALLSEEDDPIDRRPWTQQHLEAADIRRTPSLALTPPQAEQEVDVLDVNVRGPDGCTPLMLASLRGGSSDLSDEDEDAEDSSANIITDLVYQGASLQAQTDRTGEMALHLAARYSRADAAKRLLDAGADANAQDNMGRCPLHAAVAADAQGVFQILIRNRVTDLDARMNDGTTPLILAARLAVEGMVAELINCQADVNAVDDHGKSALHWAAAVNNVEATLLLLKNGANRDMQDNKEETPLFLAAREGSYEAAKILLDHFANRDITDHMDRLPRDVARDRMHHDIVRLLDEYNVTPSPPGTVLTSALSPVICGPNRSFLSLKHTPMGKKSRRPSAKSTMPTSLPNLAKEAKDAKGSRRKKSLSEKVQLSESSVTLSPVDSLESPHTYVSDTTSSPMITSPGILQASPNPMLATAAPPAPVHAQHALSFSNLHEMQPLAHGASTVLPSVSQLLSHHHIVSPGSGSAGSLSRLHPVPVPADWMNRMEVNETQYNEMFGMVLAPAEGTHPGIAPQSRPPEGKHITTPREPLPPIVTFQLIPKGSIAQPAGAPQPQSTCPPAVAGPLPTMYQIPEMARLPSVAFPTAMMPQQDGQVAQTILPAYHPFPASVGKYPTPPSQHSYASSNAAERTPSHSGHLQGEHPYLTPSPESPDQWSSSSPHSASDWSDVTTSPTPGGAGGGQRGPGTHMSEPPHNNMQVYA
# Chain of Pro-neuregulin-1, membrane-bound isoform (Homo sapiens) (Q02297 whole entry, looked up, the tested form may be a part, canonical isoform): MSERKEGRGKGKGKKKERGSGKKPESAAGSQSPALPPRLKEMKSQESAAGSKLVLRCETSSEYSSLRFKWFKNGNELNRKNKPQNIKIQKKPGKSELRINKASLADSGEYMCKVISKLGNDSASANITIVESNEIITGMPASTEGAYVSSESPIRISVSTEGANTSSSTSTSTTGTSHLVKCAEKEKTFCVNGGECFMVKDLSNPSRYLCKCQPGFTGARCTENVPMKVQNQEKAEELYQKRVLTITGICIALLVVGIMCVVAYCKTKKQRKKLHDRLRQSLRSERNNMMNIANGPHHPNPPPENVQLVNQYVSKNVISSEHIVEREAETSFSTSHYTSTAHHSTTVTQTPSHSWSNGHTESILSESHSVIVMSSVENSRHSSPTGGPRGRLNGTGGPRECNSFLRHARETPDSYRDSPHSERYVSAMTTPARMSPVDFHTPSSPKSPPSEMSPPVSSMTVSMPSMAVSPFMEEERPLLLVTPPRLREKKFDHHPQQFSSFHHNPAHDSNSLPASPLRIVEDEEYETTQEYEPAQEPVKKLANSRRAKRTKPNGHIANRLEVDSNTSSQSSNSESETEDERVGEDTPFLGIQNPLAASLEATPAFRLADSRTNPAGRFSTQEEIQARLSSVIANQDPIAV
# Chain of Torsin-1A-interacting protein 2 (Homo sapiens) (Q8NFQ8 whole entry, looked up): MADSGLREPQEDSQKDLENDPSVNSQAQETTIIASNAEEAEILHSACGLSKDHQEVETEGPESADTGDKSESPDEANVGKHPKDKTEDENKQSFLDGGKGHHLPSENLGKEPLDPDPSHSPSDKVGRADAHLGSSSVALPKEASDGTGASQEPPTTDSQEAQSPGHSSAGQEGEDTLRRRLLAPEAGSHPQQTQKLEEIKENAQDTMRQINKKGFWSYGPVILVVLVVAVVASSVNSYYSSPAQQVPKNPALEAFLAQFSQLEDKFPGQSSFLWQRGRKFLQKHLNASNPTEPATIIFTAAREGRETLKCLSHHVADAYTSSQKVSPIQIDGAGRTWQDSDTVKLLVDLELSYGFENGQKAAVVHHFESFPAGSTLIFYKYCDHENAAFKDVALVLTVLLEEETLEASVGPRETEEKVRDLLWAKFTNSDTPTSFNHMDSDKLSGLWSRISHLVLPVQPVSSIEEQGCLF
Structure (SMILES),composite z-score [1],composite z-score [2],composite z-score [3],composite z-score [4],composite z-score [5],composite z-score [6],composite z-score [7],z-score [8],composite z-score [9],composite z-score [10],composite z-score [11],z-score [12],z-score [13],z-score [14],composite z-score [15],z-score [16],composite z-score [17],composite z-score [18],composite z-score [19],composite z-score [20]
CCOC(=O)C=Cc1cc([N+](=O)[O-])ccc1O,0.36,-0.11,-0.159,-0.239,-1,-0.306,0.358,2.07 (inactive),-0.31,0.0044,0.385,-1.21 (inactive),-0.201 (inactive),-1.62 (inactive),0.381,-0.828 (inactive),-0.088,-0.609,-0.465,-0.141
C=CCC(OC(C)=O)[C@@H]1[C@@H](N(Cc2cccc3ccccc23)C(=O)c2ccc(-c3ccccc3)cc2)c2cc(OCCCO)ccc2N1C(=O)Cc1ccc(OC)cc1 (stereo not given in full),-0.184,0.419,-0.061,0.151,-0.131,0.0521,0.138,0.61 (inactive),-0.0107,-0.0618,0.341,-0.715 (inactive),-0.445 (inactive),-1.03 (inactive),0.792,0.457 (inactive),-0.0491,0.0231,0.0343,-0.0415
CN(C)C(=O)[C@@]1(Cc2ccccc2CN=[N+]=[N-])N=C(c2ccc(OCCCO)cc2)O[C@H]1c1ccccc1,0.214,-0.163,0.0575,0.663,0.604,1.17,0.91,-2.25 (inactive),0.46,-0.169,1.32,0.365 (inactive),0.0586 (inactive),34.7 (active),3.32,0.632 (inactive),0.0561,0.788,0.301,-0.0356
O=C1C2C=CC(C(O)C(c3ccccc3)c3ccccc3)N(n3cnnc3)C2C(=O)N1Cc1ccccc1 (stereo not given),-0.148,0.488,0.129,0.784,0.492,0.429,1.19,0.266 (inactive),0.578,0.446,1.44,-0.743 (inactive),-0.615 (inactive),-0.771 (inactive),3.25,-1.21 (inactive),-0.109,0.531,1.1,-0.167
CCCCCN1CC=CC23O[C@@H]4/C=C\CCCOC(=O)C4[C@H]2C(=O)N(C(CO)C(C)C)[C@@H]3C1=O (stereo not given in full),-0.101,-0.856,-0.103,-0.106,-0.65,-0.583,1.52,-0.196 (inactive),-0.384,0.0854,0.0207,-0.215 (inactive),-0.84 (inactive),-0.809 (inactive),0.868,1.65 (inactive),-0.124,0.0296,0.243,-0.201
CCOC(=O)[C@H]1C/C=C/C[C@H](C(=O)OCC)C(=O)O[C@H]2[C@@H](OC)O[C@H](CO)[C@@H](OC(=O)Nc3cccc(F)c3)[C@@H]2OC1=O,-0.621,-0.125,-0.0766,0.39,0.196,1.21,1.15,0.15 (inactive),0.0218,-0.444,1.11,1.52 (inactive),0.268 (inactive),22.2 (active),2.94,-0.168 (inactive),-0.162,0.719,1.02,-0.2
COc1ccc(CCN2C(=O)[C@@]3(Cc4ccccc42)c2ccccc2C(=O)N(Cc2ccccc2C(F)(F)F)[C@H]3c2ccc(CO)cc2)cc1,-0.402,-0.0678,-0.128,-0.106,-0.112,-0.112,0.791,0.453 (inactive),-0.256,-0.0994,0.67,0.276 (inactive),-0.414 (inactive),-1.68 (inactive),0.568,-2.33 (inactive),0.0077,0.451,-0.39,-0.276
CC(C)C[C@@H]1NC(=O)[C@H]2C[C@@H](C(=O)NCCCCCCN)[C@@H](c3ccc(O)cc3)N2C1=O,0.839,0.252,-0.0212,-0.0652,-0.277,0.612,1.1,-0.811 (inactive),0.472,0.134,1.17,-0.582 (inactive),-0.464 (inactive),-0.283 (inactive),2.32,-0.11 (inactive),0.679,0.696,0.529,0.125
COC(=O)[C@@]1(Cc2ccccc2)[C@H]2c3cc(C(=O)N4CCCC4)n(CC4CC4)c3C[C@H]2CN1C(=O)c1ccccc1,0.963,0.365,0.424,0.703,1.6,1.64,1.14,0.692 (inactive),2.15,0.337,1.21,0.0645 (inactive),0.513 (inactive),0.667 (inactive),3.32,-0.887 (inactive),0.508,0.294,1.05,0.776
CC(C)(C)OC(=O)CC[C@@]12N=C(c3ccc(OCCCO)cc3)O[C@@H]1c1ccccc1N(CCS(=O)(=O)c1ccccc1)C2=O,0.742,0.066,-0.0174,-0.366,0.893,0.729,1.11,-2.9 (inactive),0.687,0.0302,1.07,-0.0877 (inactive),0.326 (inactive),0.0825 (inactive),2.48,1.68 (inactive),0.193,0.427,0.784,-0.0679
COc1ccc(C(=O)Nc2ccc(CN3C(=O)[C@@]4(O[C@@H](CC(=O)N5CCC[C@H]5CO)[C@H]([Si](C)(C)c5ccc(OC)cc5)[C@H]4C)c4ccccc43)cc2)cc1,-0.172,0.195,-0.0202,0.577,1.47,1.3,1.16,-4.05 (inactive),0.543,0.176,1.55,-0.466 (inactive),-0.838 (inactive),-0.436 (inactive),2.07,0.632 (inactive),-0.0134,1.05,1.09,0.131
